Laboratory results: PubChem BioAssay AID624117 (National Center for Advancing Translational Sciences (NCATS), 2012)
Inconclusive results are not listed. A number with no mark means an inactive call. Calls follow the shape of the dose curve; as a rule, active = well fitted curve in the direction sought with a large enough effect; inconclusive = small, poorly fitted or top-dose-only effect, or another doubt; inactive = no such curve, though single readings can be large or run the other way.

Test: qHTS Assay for Rab9 Promoter Activators: Hit Validation Using Renilla Luciferase Read-Out; also: % of control where 0% means no effect
Settings: Huh7 NPC1 promoter Renilla luciferase reporter, 24 h; series mostly up to 76.9 µM; activation (negative = inhibition): at the top concentration
Description: Niemann Pick Type C (NPC) is a rare neurodegenerative lipidosis that is characterized by lipid storage in the endosomal/lysosomal system. Treatment modalities for this devastating disease are currently non-existent due to the severe obstacles associated with accessing the central nervous system with proteins or genes. The majority of mutations causing NPC disease are missense mutations that are distributed throughout the length of the NPC1 protein, with the most prevalent being the I1061T allele. Although NPC1 mutant proteins may be functional, they are typically trapped in the ER due to misfolding. […] We have developed and optimized a cell based renilla luciferase reporter assay in 1536 well format for the identification of up-regulators of the mutant NPC1 promoter. This assay presents data on the validation of hits from the primary screen, which used a firefly luciferase read-out. NIH Chemical Genomics Center [NCGC] NIH Molecular Libraries Probe Production centers Network [MLPCN] MLPCN Grant: MH089375 Assay Submitter (PI): Yiannis A. Ioannou
Huh7 cells stably expressing NPC promoter-luciferase will be seeded at 1,500 cells/well in 5 uL in 1,536-well white opaque plates with 23 nL/well of compound in DMSO solution. The assay plates will be incubated at 37 deg C for 24 hours, after which 3 uL/well BriteLite plus luciferase detection reagent mixture (Perkin Elmer) will be added. Luminescence signal will be measured in a ViewLux plate reader (Perkin Elmer) after a 10 minute incubation at the room temperature.

Row | SMILES | activation (negative = inhibition)
1 | CCC(=NCc1cccnc1)c1c(O)n(-c2ccccc2)c(=O)[nH]c1=O | -4.03%
2 | Cc1cccn2c(NCC3CCCO3)c(C(C)C)nc12 (stereo not given) | 3.86%
3 | CN1CCc2cc3c(c4c2C1Cc1ccccc1-4)OCO3 (stereo not given) | -31.1%
4 | O=C1c2ccccc2C(=O)N1Cc1nc2ccccc2c(=O)n1-c1cccnc1 | 2.07%
5 | COc1cccc(CCNCc2ccc(SC)cc2)c1 | 5.03%
